These results are taken from PubChem BioAssay (Tox21).

Experiment [1] in a line: qHTS assay to identify small molecule agonists of the estrogen related receptor (ERR) signaling pathway from Tox21 library (AID 1224849; calls by dose curve; further: nearly all actives have a fitted effect of over 15% in size). To be noted: ERR reporter cell line, ONE-Glo luciferase, 18 h; at 92.4 µM (top of the series) unless noted. Put shortly:
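ERR reporter cell line (NTP) seeded, rested 6 h at 37 C/5% CO2, then pinned with Tox21 compounds in DMSO. After 18 h at 37 C, ONE-Glo luciferase luminescence was read following 30 min at room temperature.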
For orientation: Quantitative high-throughput screening tests each substance at several concentrations.

The nature of experiment [2]: qHTS RealTime-Glo MT Cell Viability Assay in HepG2 cells - 24 hour (AID 1224867). Further: nearly all actives have a fitted effect of over 50% in size. In short, it runs like this:
(§1)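 Luminescence read-out: viable HepG2 cells reduce a prosubstrate to a NanoLuc substrate, giving a signal proportional to live cell number. Reads taken at 0, 8, 16, 24, 32 and 40 h of compound exposure at 37 C.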

Experiment [3] in a line: qHTS RealTime-Glo MT Cell Viability Assay in HEK293 cells - 32 hour (AID 1224868). Further: nearly all actives have a fitted effect of over 50% in size. Further: potency means the concentration at half of the fitted maximal effect. In short, it runs like this:
(§2)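 Nonlytic real-time viability readout: viable cells convert prosubstrate to NanoLuc substrate, giving luminescence proportional to live cell number. HEK293, 600 cells/well, compound added after 5 h, continuous culture at 37 C.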

Experiment [4] in a line: A CellTox Green Cytotoxicity Assay to monitor cytotoxicity in HEK293 cells - 0 hour (AID 1224869). Further: nearly all actives have a fitted effect of over 50% in size. In short, it runs like this: (§3)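 HEK293 cells premixed with CellTox Green dye were seeded at 600 cells/well and left 5 h at 37 C/5% CO2 before pin transfer of 23 nL compound in DMSO. Fluorescence from dye bound to dead-cell DNA was read during 40 h treatment.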
Experiment [5] in a line: qHTS RealTime-Glo MT Cell Viability Assay in HepG2 cells - 40 hour (AID 1224870). Further: nearly all actives have a fitted effect of over 50% in size. In short, it runs like this: (§4)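 HepG2 cells mixed with RealTime-Glo MT reagents (NanoLuc plus cell-permeant prosubstrate) were seeded at 600 cells/well, incubated 5 h at 37 C/5% CO2, then pinned with compounds in DMSO; nonlytic luminescence tracked viability during 40 h treatment.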
A short description of experiment [6]: qHTS RealTime-Glo MT Cell Viability Assay in HEK293 cells - 16 hour (AID 1224872). Further: nearly all actives have a fitted effect of over 50% in size. Further: potency means the concentration at half of the fitted maximal effect. Put shortly: as §2
Experiment [7] in a line: qHTS RealTime-Glo MT Cell Viability Assay in HepG2 cells - 8 hour (AID 1224873). Further: nearly all actives have a fitted effect of over 55% in size. Put shortly: as §4
Experiment [8] can be described thus: qHTS RealTime-Glo MT Cell Viability Assay in HEK293 cells - 40 hour (AID 1224874). Further: nearly all actives have a fitted effect of over 50% in size. Further: potency means the concentration at half of the fitted maximal effect. To be noted: RealTime-Glo luminescence; max response: hits give low values. In short, it runs like this:
(§5)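 HEK293 cells mixed with RealTime-Glo reagents (NanoLuc plus cell-permeant prosubstrate) at 600 cells/well, preincubated 5 h at 37 C/5% CO2, then given 23 nL compound in DMSO. Nonlytic luminescence from viable cells was read at 0, 8, 16, 24, 32 and 40 h.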

Experiment [9] is described as follows: qHTS RealTime-Glo MT Cell Viability Assay in HepG2 cells - 32 hour (AID 1224877). Further: nearly all actives have a fitted effect of over 55% in size. In short, it runs like this: as §1
The nature of experiment [10]: A CellTox Green Cytotoxicity Assay to monitor cytotoxicity in HepG2 cells - 24 hour (AID 1224878). Further: nearly all actives have a fitted effect of over 45% in size. Put shortly: (§6)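 HepG2 cells were seeded together with the CellTox Green dye at 600 cells/well, left 5 h at 37 C/5% CO2, then given compounds in DMSO. Fluorescence from dye bound to dead-cell DNA was read repeatedly over 40 h of treatment at 37 C.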
The nature of experiment [11]: A CellTox Green Cytotoxicity Assay to monitor cytotoxicity in HepG2 cells - 40 hour (AID 1224879). Further: nearly all actives have a fitted effect of over 40% in size. Further: potency means the concentration at half of the fitted maximal effect. In short, it runs like this: as §6
Experiment [12] is described as follows: qHTS RealTime-Glo MT Cell Viability Assay in HEK293 cells - 0 hour (AID 1224880). Further: top concentration of the series differs between compounds; nearly all actives have a fitted effect of over 45% in size. Put shortly:
as §5

Experiment [13] is described as follows: A CellTox Green Cytotoxicity Assay to monitor cytotoxicity in HEK293 cells - 32 hour (AID 1224881). Further: nearly all actives have a fitted effect of over 40% in size. Put shortly: as §3
A short description of experiment [14]: A CellTox Green Cytotoxicity Assay to monitor cytotoxicity in HepG2 cells - 0 hour (AID 1224882). Further: nearly all actives have a fitted effect of over 35% in size. In short, it runs like this:
as §6

Experiment [15] can be described thus: A CellTox Green Cytotoxicity Assay to monitor cytotoxicity in HepG2 cells - 32 hour (AID 1224883). Further: nearly all actives have a fitted effect of over 50% in size. In short, it runs like this: as §6
Experiment [16] in a line: A CellTox Green Cytotoxicity Assay to monitor cytotoxicity in HEK293 cells - 8 hour (AID 1224884). Further: nearly all actives have a fitted effect of over 35% in size. In short, it runs like this:
as §3

A short description of experiment [17]: qHTS RealTime-Glo MT Cell Viability Assay in HepG2 cells - 16 hour (AID 1224885). Further: nearly all actives have a fitted effect of over 50% in size. In short, it runs like this: as §1
A short description of experiment [18]: A CellTox Green Cytotoxicity Assay to monitor cytotoxicity in HEK293 cells - 40 hour (AID 1224871). Further: nearly all actives have a fitted effect of over 45% in size. In short, it runs like this:
as §3

A short description of experiment [19]: A CellTox Green Cytotoxicity Assay to monitor cytotoxicity in HEK293 cells - 24 hour (AID 1224875). Further: nearly all actives have a fitted effect of over 45% in size. Put shortly: as §3
Experiment [20] is described as follows: A CellTox Green Cytotoxicity Assay to monitor cytotoxicity in HepG2 cells - 16 hour (AID 1224876). Further: nearly all actives have a fitted effect of over 45% in size. Put shortly: as §6

Values without a mark were called inactive. Results filed as inconclusive are left out. Active and inactive are the calls of the source. Unless noted, the call rests on the fitted dose curve; in most records, active means well fitted curve in the direction sought with a large enough effect in the repeat runs; inconclusive means weak or mixed curves; inactive means no such curve, though single readings can be large; an effect the other way counts as inactive or inconclusive.
On the % scale 0 is the no-effect control and ±100 the full control effect.

`ONc1ccccc1`: the activity change, positive = activation in experiment [1] is 20.7% (active). Moreover, the outcome in experiment [2], in [5], in [7], in experiment [9] and in experiment [17] was inactive. Besides, the Potency result in experiment [3], in [4], in experiment [6], in experiment [10], in experiment [11] and in [12] was “inactive” in each case. Further, the Potency result in [13], in experiment [14], in experiment [15] and in [16] was “inactive” throughout. Moreover, the max response in experiment [8] was -13.8%.
Consider `O=C(O)CSCC(=O)NC1CCSC1=O` (stereo unspecified), for which the call in experiment [2], in experiment [5], in experiment [7], in [9] and in experiment [17] was inactive. Besides, the Potency entry in experiment [3], in experiment [4], in experiment [18], in [6], in experiment [19] and in experiment [20] was “inactive” throughout. In addition, the Potency entry in experiment [10], in experiment [11], in experiment [12], in experiment [13], in experiment [14] and in [15] was “inactive” throughout. Further, the Potency result in experiment [16] was “inactive”. Besides, the max response in experiment [8] was -1.55%.
In the case of `OC[C@@H](O)C(O)[C@@H](O)CO` (stereo partly specified), the activity change, positive = activation in [1] is 9.91%. The result in experiment [2], in experiment [5], in [7], in [9] and in experiment [17] was inactive. Moreover, the Potency entry in experiment [3], in [18], in experiment [6], in [19], in [20] and in experiment [10] was “inactive” throughout. The Potency result in experiment [11], in experiment [12], in experiment [13], in experiment [14], in experiment [15] and in experiment [16] was “inactive” throughout. The max response in experiment [8] is -0.153%.
In the case of `C/C=C(\C)C(=O)OCCc1ccccc1`, the activity change, positive = activation in experiment [1] was 9.96%. Moreover, the result in experiment [2], in experiment [5], in [7], in [9] and in experiment [17] was inactive. Moreover, the Potency result in [3], in experiment [4], in experiment [6], in experiment [20], in [10] and in experiment [11] was “inactive” each time. Further, the Potency entry in [12] and in experiment [15] was “inactive” in each case. In experiment [8], the max response is -3.34%.
Take `COc1cc2c(cc1OC)C(=O)C(CC1CCN(Cc3ccccc3)CC1)C2` (stereo unspecified): the activity change, positive = activation in experiment [1] was 2.42% [at 42.5 µM]. Also, the compound was called inactive in experiment [2], in experiment [5], in experiment [7], in [9] and in experiment [17]. In addition, the Potency in experiment [3] is 21.3 µM (active); in experiment [6], 21.3 µM (active); in [8], 23.9 µM (active); in [11], 21.3 µM (active). The Potency result in experiment [4], in [18], in [19], in experiment [10], in experiment [12] and in experiment [13] was “inactive” in each case. Besides, the Potency entry in experiment [14] and in experiment [16] was “inactive” throughout.
`CCCCOC(=O)[C@H](C)O`: the call in experiment [2], in experiment [5], in [7], in experiment [9] and in experiment [17] was inactive. For the same compound, the Potency entry in experiment [3], in experiment [4], in experiment [18], in [6], in [19] and in [20] was “inactive” throughout. Also, the Potency entry in [10], in experiment [11], in experiment [12], in experiment [13], in [14] and in experiment [15] was “inactive” each time. For the same compound, in experiment [16], the Potency result is “inactive”. Further, in [8], the max response was 1.9%.
Turning to `Fc1ccccc1`, the activity change, positive = activation in [1] was 8.1%. Besides, the compound was classed as inactive in experiment [2], in experiment [5], in experiment [9] and in experiment [17]. Moreover, the Potency entry in [3], in [4], in experiment [18], in [6], in experiment [19] and in [20] was “inactive” throughout. Moreover, the Potency entry in experiment [10], in experiment [11], in [12], in [13], in experiment [14] and in [15] was “inactive” throughout. In addition, in [16], the Potency entry is “inactive”. The max response in experiment [8] was 13.3%.
